According to PubChem BioAssay (Tox21):
Inconclusive results are not listed. Active and inactive are the calls of the source. Unless noted, calls come from the whole dose curve.

What was measured:
[1] = Nuclear factor erythroid 2-related factor 2/antioxidant responsive element (Nrf2/ARE) small molecule agonists: qHTS cell viability counter screen in human keratinocytes (AID 1919968; active = well fitted curve in the direction sought with a large enough effect in the repeat runs; an effect the other way counts as inactive or inconclusive; note: nearly all actives have a fitted effect of over 55% in size; note: potency is the fitted concentration of half-maximal effect); conditions: KeratinoSens HaCaT ARE cells viability, CellTiter-Fluor, 24 h; series mostly up to 92.4 µM
Summary of the method: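 Viability counter-screen: KeratinoSens reporter cells, DMSO-delivered compounds, 23 h at 37 C, CellTiter-Fluor fluorescence.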

[2] = Nuclear factor erythroid 2-related factor 2/antioxidant responsive element (Nrf2/ARE) small molecule agonists: luciferase reporter gene qHTS assay in human keratinocytes (AID 1919969); conditions: KeratinoSens HaCaT ARE-luciferase, luminescence, 24 h; series mostly up to 92.4 µM; note: nearly all actives have a fitted effect of over 35% in size
[3] = biological target: Gonadotropin-releasing hormone receptor (Homo sapiens) (UniProt P30968); assay: Human gonadotropin-releasing hormone receptor (GnRHR) small molecule agonists, calcium flux assay in GnRHR-HEK293 cells (AID 1920063); conditions: calcium flux fluorescence, agonist mode; series mostly up to 57.6 µM; note: nearly all actives have a fitted effect of over 35% in size
Chain of Gonadotropin-releasing hormone receptor (Homo sapiens) (P30968 whole entry, looked up): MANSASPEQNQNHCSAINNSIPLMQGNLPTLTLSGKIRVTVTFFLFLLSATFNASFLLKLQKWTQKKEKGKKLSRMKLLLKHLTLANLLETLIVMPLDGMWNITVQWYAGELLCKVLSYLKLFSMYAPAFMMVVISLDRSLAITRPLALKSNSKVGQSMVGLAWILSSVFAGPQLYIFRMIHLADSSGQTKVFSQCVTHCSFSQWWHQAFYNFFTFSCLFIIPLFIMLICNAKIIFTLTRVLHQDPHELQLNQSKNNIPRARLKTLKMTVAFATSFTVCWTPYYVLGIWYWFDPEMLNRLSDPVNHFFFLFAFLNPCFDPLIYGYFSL
Summary of the method: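 Tox21-format agonist screen using human GnRHR-expressing HEK293 cells and a fluorescent calcium dye; kinetic 3-min fluorescence reading after compound addition, 15-point concentration series run in triplicate.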

[4] = biological target: KiSS-1 receptor (Homo sapiens) (UniProt Q969F8); assay: Human kisspeptin (KISS1R) small molecule agonists, calcium flux assay in KISS1R-HEK293 cells (AID 1920064; active = well fitted curve in the direction sought with a large enough effect in the repeat runs; an effect the other way counts as inactive or inconclusive); conditions: KISS1R-HEK293, calcium flux fluorescence, agonist; series mostly up to 76.8 µM
Chain of KiSS-1 receptor (Homo sapiens) (Q969F8 whole entry, looked up): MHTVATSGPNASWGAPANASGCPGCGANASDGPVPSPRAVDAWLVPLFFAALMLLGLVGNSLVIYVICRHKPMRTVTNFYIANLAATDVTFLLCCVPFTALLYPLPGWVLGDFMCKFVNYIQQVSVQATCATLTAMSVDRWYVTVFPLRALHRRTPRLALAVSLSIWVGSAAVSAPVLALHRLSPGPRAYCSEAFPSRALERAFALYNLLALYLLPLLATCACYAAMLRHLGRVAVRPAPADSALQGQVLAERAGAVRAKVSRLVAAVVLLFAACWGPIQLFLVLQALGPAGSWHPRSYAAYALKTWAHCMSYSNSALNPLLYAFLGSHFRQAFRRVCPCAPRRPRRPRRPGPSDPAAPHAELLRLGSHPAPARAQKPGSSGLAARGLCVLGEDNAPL
Summary of the method: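 Intracellular calcium mobilization in KISS1R-HEK293 cells was recorded by fluorescence (Ex/Em 480/540) for 3 min following compound addition to cells pre-loaded 1 h with calcium dye.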

[5] = G protein-coupled receptor (GPCR) small molecule agonists, calcium flux assay: HEK293 wild type cell line counter screen (AID 1920065); conditions: HEK293 WT calcium flux, fluorescence, agonist mode; series mostly up to 57.6 µM
Summary of the method: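 In this agonist-mode screen, ATP is the positive control and DMSO the vehicle. Cells grow 18 h before a 1 h dye incubation at 37 C; signal is taken at Ex/Em 480/540 over 3 min.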

[6] = p53 small molecule agonists, cell-based qHTS assay with human liver microsomes (AID 1963577); conditions: HCT-116 p53RE-bla with human liver microsomes, ratio, 16 h; series mostly up to 66 µM;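 note: p53 response element beta-lactamase reporter cells with liver microsomes plus NADPH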
Summary of the method: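 Reporter activation was measured by LiveBLAzer fluorescence intensity in p53RE-bla cells, which had been exposed to compounds for 16 h at 37 C alongside 0.5 mg/mL human liver microsomes and 0.5 mg/mL NADPH (final concentrations).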

[7] = p53 small molecule agonists, cell-based qHTS assay with rat liver microsomes (AID 1963578); conditions: HCT-116 p53RE-bla, beta-lactamase ratio, 16 h; series mostly up to 66 µM
Summary of the method: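 Compound in DMSO added to p53RE-bla cells 5 h post-plating; rat microsomes/NADPH 0.5 mg/mL final; 16 h, 37 C; LiveBLAzer 2 h RT.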

[8] = p53 small molecule agonists, cell-based qHTS assay with human liver microsomes: qHTS cell viability counter screen (AID 1963579); conditions: p53RE-bla HCT-116 viability, ATP luminescence, 16 h, HLM; series mostly up to 66 µM; note: nearly all actives have a fitted effect of over 45% in size
Summary of the method: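 HLM-supplemented (0.5 mg/mL final) and NADPH-supplemented (0.5 mg/mL final) p53RE-bla cultures, 4,000 cells per well, were dosed with compounds in DMSO for 16 h at 37 C; luminescent ATP detection (CellTiter-Glo, 30 min, room temperature) quantified surviving cells.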

[9] = p53 small molecule agonists, cell-based qHTS assay with rat liver microsomes: qHTS cell viability counter screen (AID 1963580); conditions: p53RE-bla HCT-116 + rat microsomes, ATP viability, 16 h; series mostly up to 66 µM; note: nearly all actives have a fitted effect of over 45% in size
Summary of the method: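 HCT-116 p53RE-bla, 4,000 cells/well, 5 h pre-incubation; cpd + rat liver microsomes 0.5 mg/mL + NADPH 0.5 mg/mL (final); 16 h, 37 C; CellTiter-Glo, 30 min RT; luminescence.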

[10] = p53 small molecule agonists, cell-based qHTS assay: qHTS cell viability counter screen (AID 1963581); conditions: p53RE-bla HCT-116 viability, ATP luminescence, 16 h; series mostly up to 66 µM; note: nearly all actives have a fitted effect of over 45% in size
Summary of the method: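 Compounds are pinned onto HCT-116 p53RE-bla cells and left 16 h at 37 C. Following the reporter FRET read, ATP is quantified by CellTiter-Glo luminescence after 30 min at room temperature.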

[11] = p53 small molecule agonists, cell-based qHTS assay (AID 1963582; active = well fitted activation curve with a large enough effect in the signal ratio in the repeat runs, not every such curve was filed as active; the % refers to the signal ratio); conditions: HCT-116 p53RE-bla reporter, beta-lactamase FRET ratio, 16 h; series mostly up to 66 µM
Summary of the method: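 Agonist activity was scored from beta-lactamase FRET fluorescence in p53RE-bla cells treated 16 h at 37 C with compounds in DMSO, substrate incubation being 2 h at room temperature.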

[12] = biological target: 5-hydroxytryptamine receptor 2A (Homo sapiens) (UniProt P28223); assay: 5-hydroxytryptamine receptor 2A (HTR2A) small molecule agonists, cell-based qHTS assay (AID 1963587); conditions: HTR2A-CHO cells, calcium flux fluorescence, agonist mode; series mostly up to 76.8 µM; note: nearly all actives have a fitted effect of over 30% in size; note: potency is the fitted concentration of half-maximal effect
Chain of 5-hydroxytryptamine receptor 2A (Homo sapiens) (P28223 whole entry, looked up): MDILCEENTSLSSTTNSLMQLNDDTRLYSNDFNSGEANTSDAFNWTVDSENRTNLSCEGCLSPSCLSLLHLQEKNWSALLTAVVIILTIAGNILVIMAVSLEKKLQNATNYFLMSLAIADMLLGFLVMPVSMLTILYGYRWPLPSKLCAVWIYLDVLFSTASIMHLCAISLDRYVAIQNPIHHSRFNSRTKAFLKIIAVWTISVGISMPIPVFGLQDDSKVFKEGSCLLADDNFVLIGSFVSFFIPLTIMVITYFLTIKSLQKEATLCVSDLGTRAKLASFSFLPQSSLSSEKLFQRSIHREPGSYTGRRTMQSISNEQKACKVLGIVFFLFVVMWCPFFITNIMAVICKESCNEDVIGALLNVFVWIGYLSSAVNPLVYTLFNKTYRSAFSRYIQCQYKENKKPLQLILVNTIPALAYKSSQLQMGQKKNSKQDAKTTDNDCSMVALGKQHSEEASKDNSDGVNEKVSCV
Summary of the method: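 Kinetic calcium-flux fluorescence (2 min, 1 sec intervals) after compound addition in agonist mode. HTR2A-CHO cells were cultured 18 h, then dye-loaded 1 h at 37 C.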

[13] = biological target: Muscarinic acetylcholine receptor M1 (Homo sapiens) (UniProt P11229); assay: Cholinergic receptor muscarinic 1 (CHRM1) small molecule agonists, cell-based qHTS assay (AID 1963589); conditions: CHRM1-CHO cells, agonist mode, calcium flux fluorescence; series mostly up to 76.8 µM; note: nearly all actives have a fitted effect of over 35% in size
Chain of Muscarinic acetylcholine receptor M1 (Homo sapiens) (P11229 whole entry, looked up): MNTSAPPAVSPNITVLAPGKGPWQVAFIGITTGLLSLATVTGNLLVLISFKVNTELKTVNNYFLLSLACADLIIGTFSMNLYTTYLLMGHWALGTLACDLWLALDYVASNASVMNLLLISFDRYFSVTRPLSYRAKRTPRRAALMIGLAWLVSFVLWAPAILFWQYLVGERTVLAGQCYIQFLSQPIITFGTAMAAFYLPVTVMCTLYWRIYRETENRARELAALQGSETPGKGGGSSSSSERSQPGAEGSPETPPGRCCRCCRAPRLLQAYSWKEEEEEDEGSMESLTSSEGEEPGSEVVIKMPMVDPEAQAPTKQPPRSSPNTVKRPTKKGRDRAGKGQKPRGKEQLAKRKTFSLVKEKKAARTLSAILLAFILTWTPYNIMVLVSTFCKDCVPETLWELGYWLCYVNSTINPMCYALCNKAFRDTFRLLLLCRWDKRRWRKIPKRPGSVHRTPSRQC
Summary of the method: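 Stable CHRM1-CHO cells (human receptor) were incubated 18 h, dye-loaded for 1 h at 37 C and exposed to test compounds for agonist activity, with calcium-dependent fluorescence followed kinetically.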

[14] = cAMP Responsive Elements (CRE) small molecule antagonists, cell-based qHTS assay (AID 1963591; active = well fitted inhibition curve with a large enough effect in the signal ratio in the repeat runs, not every such curve was filed as active; the % refers to the signal ratio; note: potency is the fitted concentration of half-maximal effect); conditions: CRE-bla HEK293T, beta-lactamase FRET ratio; series mostly up to 92.4 µM
Summary of the method: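 qHTS in CRE-bla HEK 293T cells: compound in DMSO, then 0.25 uM NKH477 (final), 3 h at 37 °C/5% CO2; beta-lactamase FRET read-out after 2 h substrate incubation.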

[15] = biological target: D(2) dopamine receptor (Homo sapiens) (UniProt P14416); assay: Dopamine D2 receptor (DRD2) small molecule agonists, cell-based qHTS assay (AID 1963594); conditions: HEK293-DRD2 cAMP HTRF, agonist mode, 30 min; series mostly up to 92.4 µM; note: nearly all actives have a fitted effect of over 35% in size
Chain of D(2) dopamine receptor (Homo sapiens) (P14416 whole entry, looked up): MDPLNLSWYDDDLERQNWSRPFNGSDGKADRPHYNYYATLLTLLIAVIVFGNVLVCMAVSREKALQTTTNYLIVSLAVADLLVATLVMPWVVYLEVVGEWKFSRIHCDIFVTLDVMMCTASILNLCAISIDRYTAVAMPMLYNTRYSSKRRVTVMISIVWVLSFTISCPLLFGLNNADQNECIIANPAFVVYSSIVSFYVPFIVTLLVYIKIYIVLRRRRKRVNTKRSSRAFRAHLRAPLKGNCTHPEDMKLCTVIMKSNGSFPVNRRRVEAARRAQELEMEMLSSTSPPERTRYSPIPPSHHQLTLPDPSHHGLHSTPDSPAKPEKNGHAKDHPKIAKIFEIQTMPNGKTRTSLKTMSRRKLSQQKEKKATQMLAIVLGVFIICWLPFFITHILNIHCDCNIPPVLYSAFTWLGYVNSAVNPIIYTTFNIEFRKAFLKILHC
Summary of the method: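 cAMP accumulation in DRD2-HEK293 cells measured by HTRF after 1 h detection; compounds added 10 min before NKH477 (200nM […]) forskolin-analogue stimulation, 30 min at room temperature, with Ro20-1724 present at 0.1 mM final.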

[16] = biological target: D(2) dopamine receptor (Homo sapiens) (UniProt P14416); assay: Dopamine D2 receptor (DRD2) small molecule antagonists, cell-based qHTS assay (AID 1963595; active = well fitted inhibition curve with a large enough effect in the signal ratio in the repeat runs, with a control signal flat; the % refers to the signal ratio); conditions: HEK293-DRD2 cAMP HTRF antagonist mode; series mostly up to 92.4 µM
Summary of the method: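 Stable D2 receptor HEK293 line, 24 h after seeding. Compound preincubated 10 min, then quinpirole (12 nM) with forskolin analogue NKH477 (200 nM), 30 min, room temperature. Detection by time-resolved FRET of cAMP.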

[17] = biological target: Muscarinic acetylcholine receptor M1 (Homo sapiens) (UniProt P11229); assay: Cholinergic receptor muscarinic 1 (CHRM1) small molecule antagonists, cell-based qHTS assay (AID 1963588); conditions: CHRM1-CHO antagonist mode, calcium flux fluorescence; series mostly up to 61.5 µM; note: nearly all actives have a fitted effect of over 40% in size; note: potency is the fitted concentration of half-maximal effect
Summary of the method: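 CHRM1-CHO calcium-flux assay, antagonist mode. Cells were seeded 18 h, dye-loaded 1 h at 37 C and given compound for 5 min at RT, then acetylcholine was added at 50nM. FDSS fluorescence was read 3 min; 15 concentrations, three runs.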

[18] = cAMP Responsive Elements (CRE) small molecule agonists, cell-based qHTS assay (AID 1963590); conditions: CRE-bla HEK293T, beta-lactamase FRET ratio, 3 h; series mostly up to 92.4 µM
Summary of the method: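 FRET-based beta-lactamase readout (LiveBLAzer B/G, 2 h RT) quantified CRE activation in HEK 293T CRE-bla cells after 3 h treatment with DMSO-dissolved compounds.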

[19] = biological target: Beta-2 adrenergic receptor (Homo sapiens) (UniProt P07550); assay: Adrenergic beta2 receptor (ADRB2) small molecule antagonists, cell-based qHTS assay (AID 1963592); conditions: CHO-ADRB2 cells, isoproterenol-stimulated cAMP HTRF ratio, 0.5 h; series mostly up to 92.4 µM; note: nearly all actives have a fitted effect of over 50% in size
Chain of Beta-2 adrenergic receptor (Homo sapiens) (P07550 whole entry, looked up): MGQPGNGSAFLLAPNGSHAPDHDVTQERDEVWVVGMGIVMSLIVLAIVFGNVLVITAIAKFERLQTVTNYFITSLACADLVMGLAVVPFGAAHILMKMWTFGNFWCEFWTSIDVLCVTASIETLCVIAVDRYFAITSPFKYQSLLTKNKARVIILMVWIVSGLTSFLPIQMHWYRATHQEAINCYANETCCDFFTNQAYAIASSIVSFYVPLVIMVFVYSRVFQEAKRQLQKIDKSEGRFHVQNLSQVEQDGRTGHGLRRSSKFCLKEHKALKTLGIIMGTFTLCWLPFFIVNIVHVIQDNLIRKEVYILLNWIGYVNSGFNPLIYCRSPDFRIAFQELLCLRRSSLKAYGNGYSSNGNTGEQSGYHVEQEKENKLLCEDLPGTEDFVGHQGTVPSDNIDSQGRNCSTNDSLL
Summary of the method: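 Cells (CHO, stable ADRB2 overexpression) incubated 18-20hr at 37C; compounds added from DMSO; agonist mix (1nM isoproterenol, 100uM IBMX, 25uM Ro-20-1724) added; 0.5hr RT; d2-cAMP and anti-cAMP-cryptate added; 1hr RT; 665/615 nm read.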

[20] = biological target: 5-hydroxytryptamine receptor 2A (Homo sapiens) (UniProt P28223); assay: 5-hydroxytryptamine receptor 2A (HTR2A) small molecule antagonists, cell-based qHTS assay (AID 1963586); conditions: HTR2A-CHO cells, DOI-induced calcium flux, fluorescence; series mostly up to 61.5 µM; note: nearly all actives have a fitted effect of over 45% in size
Summary of the method: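 Antagonist-mode intracellular calcium assay: DOI (4 nM) added after 5 min compound pre-incubation at room temperature to dye-loaded HTR2A-CHO cells. Fluorescence followed for 3 min, sampled every second.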
% is set by controls: 0 for no effect and ±100 for the full control effect.

CC(C(O)c1ccccc1)N(C)C/C=C/c1ccccc1 (stereo not drawn)
inactive: Potency [1] | Potency [2] | Potency [3] | Potency [4] | Potency [5] | Potency [6] | Potency [7] | Potency [8] | Potency [9] | Potency [10] | Potency [11] | Potency [12] | Potency [13] | Potency [14] | Potency [15] | Potency [16]

Cc1nc(N)nc(N)n1
inactive: Potency [1] | Potency [2] | Potency [3] | Potency [4] | Potency [5] | Potency [6] | Potency [7] | Potency [8] | Potency [9] | Potency [10] | Potency [11] | Potency [12] | Potency [17] | Potency [13] | Potency [18] | Potency [14] | Potency [19] | Potency [15]

O=c1oc2ccccc2c(O)c1C1CCCc2ccccc21 (stereo not drawn)
inactive: Potency [1] | Potency [2] | Potency [3] | Potency [4] | Potency [5] | Potency [6] | Potency [7] | Potency [8] | Potency [9] | Potency [10] | Potency [11] | Potency [12] | Potency [17] | Potency [13] | Potency [18] | Potency [14] | Potency [15] | Potency [16]

Cc1ccc2c(c1)C1CN(C)CCC1N2 (stereo not drawn)
inactive: activity change, negative = cytotoxicity [1] -10.1% [at 19 µM] | activity, positive = activation [2] -3.42% [at 19 µM] | activity change [3] 1.2% [at 11.8 µM, stronger effect = higher value] | activation [4] -0.319% [at 15.8 µM] | activation [5] -0.508% [at 11.8 µM] | activation [6] 3.07% [at 13.5 µM] | activation [7] -0.463% [at 13.6 µM] | activity change, negative = cytotoxicity [8] -1.76% [at 13.5 µM] | activity change, negative = cytotoxicity [9] -8.73% [at 13.5 µM] | activity change, negative = cytotoxicity [10] 13.5% [at 13.5 µM] | activation [11] 0% [at 13.5 µM] | activation [13] -0.313% [at 15.8 µM] | activation [18] -1.75% [at 19 µM] | activity change, negative = inhibition [14] -7.6% [at 18.9 µM] | activity change, negative = inhibition [16] -2.92% [at 18.9 µM]
active: Potency [12] 0.165 µM

CC(C)(Cl)[N+](=O)[O-]
inactive: Potency [1] | Potency [2] | Potency [3] | Potency [4] | Potency [5] | Potency [6] | Potency [7] | Potency [8] | Potency [9] | Potency [10] | Potency [20] | Potency [12] | Potency [17] | Potency [13] | Potency [18] | Potency [19] | Potency [15] | Potency [16]

CC1(c2ccc(Oc3ccccc3)cc2)OC(=O)N(Nc2ccccc2)C1=O (stereo not drawn)
inactive: Potency [2] | Potency [3] | Potency [4] | Potency [5] | Potency [6] | Potency [7] | Potency [8] | Potency [9] | Potency [10] | Potency [11] | Potency [12] | Potency [18] | Potency [15] | Potency [16]
active: Potency [1] 27.5 µM | Potency [17] 5.33 µM | Potency [14] 61.5 µM
